# Experimental data reported in the supplement of paper PMC10849652.
# Targets with a hit are over-represented here; the source holds about 7,900 in all. About 0.6% of all pairs of compound and target were hits. Values without a mark were called inactive.
# Legend:
# Assay in all cases: log2 fold change, soluble protein after heating vs DMSO (PISA); higher = thermal stabilisation; K562 cells, 10 uM, 30 min; active = over 0.2 and 3.5 SD of the protein, either way, in both replicates (recomputed)
# [1] = compound: NC(=O)Nc1cc(-c2cccc(F)c2)sc1C(=O)N[C@H]1CCCNC1
# Method in brief: (§1)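 K562 cells at 2×10^6 cells/mL were exposed to 10 μM compound for 30 min, then aliquots were heated for 3 min across 48°C-58°C, pooled, and extracted in PBS containing 0.5% NP-40 at 4°C. The supernatant after 21,000xg for 90 min was taken as soluble protein and measured by TMTpro 16plex LC-MS/MS with channel sums equalised. Thermal stability is reported relative to control samples, with values from duplicates. Fold changes are given on a log2 scale.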
# [2] = compound: NC(=O)c1cnc(N[C@@H]2CCCC[C@@H]2N)nc1Nc1cccc(-n2nccn2)c1
# Method in brief: as §1
# [3] = compound: NC1(c2ccc(-c3nc4ccn5c(=O)[nH]nc5c4cc3-c3ccccc3)cc2)CCC1
# Method in brief: as §1
# [4] = compound: NCC(=O)Nc1ccc(-n2nc(C(F)(F)F)cc2-c2ccc3c(ccc4ccccc43)c2)cc1
# Method in brief: as §1
# entinostat = compound: Nc1ccccc1NC(=O)c1ccc(CNC(=O)OCc2cccnc2)cc1 [entinostat]
# Method in brief: as §1
# vorinostat = compound: O=C(CCCCCCC(=O)Nc1ccccc1)NO [vorinostat]
# Method in brief: as §1
# citarinostat = compound: O=C(CCCCCCNC(=O)c1cnc(N(c2ccccc2)c2ccccc2Cl)nc1)NO [citarinostat]
# Method in brief: as §1
# silmitasertib = compound: O=C(O)c1ccc2c(c1)nc(Nc1cccc(Cl)c1)c1ccncc12 [silmitasertib]
# Method in brief: as §1
# [5] = compound: O=C1NC(=O)C(c2cnc3ccccn23)=C1c1cn2c3c(cc(F)cc13)CN(C(=O)N1CCCCC1)CC2
# Method in brief: as §1
# [6] = compound: c1cc(OCCN2CCCCC2)cc(-c2n[nH]c3ccc(-c4nnc[nH]4)cc23)c1
# Method in brief: as §1
# entospletinib = compound: c1cn2cc(-c3ccc4cn[nH]c4c3)nc(Nc3ccc(N4CCOCC4)cc3)c2n1 [entospletinib]
# Method in brief: as §1
# UniProt O14975, sequence (O14975 whole entry, looked up): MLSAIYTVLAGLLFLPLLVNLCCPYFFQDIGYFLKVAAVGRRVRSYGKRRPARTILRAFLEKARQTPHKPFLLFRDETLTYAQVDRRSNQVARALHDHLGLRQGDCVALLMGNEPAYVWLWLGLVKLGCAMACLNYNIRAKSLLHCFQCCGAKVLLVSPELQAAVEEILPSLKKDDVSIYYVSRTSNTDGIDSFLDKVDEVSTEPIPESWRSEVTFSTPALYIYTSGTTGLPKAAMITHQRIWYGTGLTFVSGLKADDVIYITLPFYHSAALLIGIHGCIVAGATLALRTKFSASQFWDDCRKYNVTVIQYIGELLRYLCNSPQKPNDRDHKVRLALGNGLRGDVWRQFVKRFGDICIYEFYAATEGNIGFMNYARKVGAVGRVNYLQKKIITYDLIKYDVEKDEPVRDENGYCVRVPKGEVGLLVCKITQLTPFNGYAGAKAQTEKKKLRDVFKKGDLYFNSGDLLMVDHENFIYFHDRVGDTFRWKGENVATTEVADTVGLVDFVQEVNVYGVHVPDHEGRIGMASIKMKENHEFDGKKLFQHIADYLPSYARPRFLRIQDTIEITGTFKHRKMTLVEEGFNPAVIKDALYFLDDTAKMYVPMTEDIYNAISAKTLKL
# UniProt Q9UHB9, sequence (Q9UHB9 whole entry, looked up): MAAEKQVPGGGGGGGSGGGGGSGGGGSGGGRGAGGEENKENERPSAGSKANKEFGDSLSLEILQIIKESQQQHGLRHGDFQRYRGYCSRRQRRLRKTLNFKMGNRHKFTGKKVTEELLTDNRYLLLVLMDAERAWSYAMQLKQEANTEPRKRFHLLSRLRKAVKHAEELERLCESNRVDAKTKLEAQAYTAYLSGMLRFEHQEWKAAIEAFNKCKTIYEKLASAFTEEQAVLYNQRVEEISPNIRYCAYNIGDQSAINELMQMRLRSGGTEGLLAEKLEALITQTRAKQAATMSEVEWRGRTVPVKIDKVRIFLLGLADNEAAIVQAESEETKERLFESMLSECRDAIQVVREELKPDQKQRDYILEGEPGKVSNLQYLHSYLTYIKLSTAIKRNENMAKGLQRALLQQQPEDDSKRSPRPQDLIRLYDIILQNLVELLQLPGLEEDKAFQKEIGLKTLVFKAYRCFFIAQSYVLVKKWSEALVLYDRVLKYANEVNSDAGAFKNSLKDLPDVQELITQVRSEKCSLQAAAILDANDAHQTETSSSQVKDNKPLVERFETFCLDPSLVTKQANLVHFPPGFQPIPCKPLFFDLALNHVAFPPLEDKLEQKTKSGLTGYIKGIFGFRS
# UniProt Q9NZD8, sequence (Q9NZD8 whole entry, looked up): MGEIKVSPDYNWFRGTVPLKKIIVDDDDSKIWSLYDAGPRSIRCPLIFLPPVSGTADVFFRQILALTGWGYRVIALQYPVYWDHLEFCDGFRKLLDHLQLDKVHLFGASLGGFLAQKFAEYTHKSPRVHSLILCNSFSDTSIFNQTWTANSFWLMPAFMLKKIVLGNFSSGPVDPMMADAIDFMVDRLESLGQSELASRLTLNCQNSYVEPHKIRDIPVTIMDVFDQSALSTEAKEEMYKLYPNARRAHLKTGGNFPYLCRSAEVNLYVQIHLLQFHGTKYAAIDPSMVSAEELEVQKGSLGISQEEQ
# UniProt O60749, sequence (O60749 whole entry, looked up): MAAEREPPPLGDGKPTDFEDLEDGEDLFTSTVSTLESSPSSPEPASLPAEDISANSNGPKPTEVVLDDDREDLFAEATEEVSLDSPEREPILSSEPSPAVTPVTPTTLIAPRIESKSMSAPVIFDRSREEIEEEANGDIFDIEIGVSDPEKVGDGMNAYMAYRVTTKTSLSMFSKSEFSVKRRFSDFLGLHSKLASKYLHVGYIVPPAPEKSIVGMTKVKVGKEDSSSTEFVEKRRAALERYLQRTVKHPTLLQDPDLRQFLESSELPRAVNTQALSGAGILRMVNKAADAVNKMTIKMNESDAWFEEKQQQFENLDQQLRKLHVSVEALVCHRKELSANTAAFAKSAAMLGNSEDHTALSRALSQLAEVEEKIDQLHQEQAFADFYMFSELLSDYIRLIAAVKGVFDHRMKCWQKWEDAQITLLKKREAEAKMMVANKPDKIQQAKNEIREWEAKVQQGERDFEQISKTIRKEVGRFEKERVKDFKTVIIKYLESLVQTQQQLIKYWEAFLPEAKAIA
# UniProt Q9Y5J6, sequence (Q9Y5J6 whole entry, looked up): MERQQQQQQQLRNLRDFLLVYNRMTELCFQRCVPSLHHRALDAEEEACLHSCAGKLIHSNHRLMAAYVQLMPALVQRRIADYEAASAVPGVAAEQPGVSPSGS
# UniProt Q02447, sequence (Q02447 whole entry, looked up): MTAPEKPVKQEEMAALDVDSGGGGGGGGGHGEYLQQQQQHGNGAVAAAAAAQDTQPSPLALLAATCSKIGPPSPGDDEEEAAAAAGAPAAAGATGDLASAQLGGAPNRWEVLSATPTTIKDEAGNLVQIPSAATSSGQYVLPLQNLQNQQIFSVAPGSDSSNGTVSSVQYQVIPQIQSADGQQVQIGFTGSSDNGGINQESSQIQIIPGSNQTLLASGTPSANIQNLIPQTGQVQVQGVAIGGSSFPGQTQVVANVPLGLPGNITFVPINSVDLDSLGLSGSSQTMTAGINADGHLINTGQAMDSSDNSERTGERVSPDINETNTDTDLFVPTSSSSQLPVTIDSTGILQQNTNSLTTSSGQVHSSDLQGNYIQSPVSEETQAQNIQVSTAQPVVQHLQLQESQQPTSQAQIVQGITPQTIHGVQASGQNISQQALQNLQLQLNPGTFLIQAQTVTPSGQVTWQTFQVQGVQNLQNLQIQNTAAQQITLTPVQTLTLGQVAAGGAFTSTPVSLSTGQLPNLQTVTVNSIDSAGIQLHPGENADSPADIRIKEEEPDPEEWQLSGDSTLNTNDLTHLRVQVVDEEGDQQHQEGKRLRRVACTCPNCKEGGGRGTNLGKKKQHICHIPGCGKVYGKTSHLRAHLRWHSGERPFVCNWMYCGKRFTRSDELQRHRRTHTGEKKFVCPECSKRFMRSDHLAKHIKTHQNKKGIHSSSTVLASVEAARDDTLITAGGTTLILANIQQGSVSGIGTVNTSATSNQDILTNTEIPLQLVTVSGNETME
# UniProt Q66K14, sequence (Q66K14 whole entry, looked up): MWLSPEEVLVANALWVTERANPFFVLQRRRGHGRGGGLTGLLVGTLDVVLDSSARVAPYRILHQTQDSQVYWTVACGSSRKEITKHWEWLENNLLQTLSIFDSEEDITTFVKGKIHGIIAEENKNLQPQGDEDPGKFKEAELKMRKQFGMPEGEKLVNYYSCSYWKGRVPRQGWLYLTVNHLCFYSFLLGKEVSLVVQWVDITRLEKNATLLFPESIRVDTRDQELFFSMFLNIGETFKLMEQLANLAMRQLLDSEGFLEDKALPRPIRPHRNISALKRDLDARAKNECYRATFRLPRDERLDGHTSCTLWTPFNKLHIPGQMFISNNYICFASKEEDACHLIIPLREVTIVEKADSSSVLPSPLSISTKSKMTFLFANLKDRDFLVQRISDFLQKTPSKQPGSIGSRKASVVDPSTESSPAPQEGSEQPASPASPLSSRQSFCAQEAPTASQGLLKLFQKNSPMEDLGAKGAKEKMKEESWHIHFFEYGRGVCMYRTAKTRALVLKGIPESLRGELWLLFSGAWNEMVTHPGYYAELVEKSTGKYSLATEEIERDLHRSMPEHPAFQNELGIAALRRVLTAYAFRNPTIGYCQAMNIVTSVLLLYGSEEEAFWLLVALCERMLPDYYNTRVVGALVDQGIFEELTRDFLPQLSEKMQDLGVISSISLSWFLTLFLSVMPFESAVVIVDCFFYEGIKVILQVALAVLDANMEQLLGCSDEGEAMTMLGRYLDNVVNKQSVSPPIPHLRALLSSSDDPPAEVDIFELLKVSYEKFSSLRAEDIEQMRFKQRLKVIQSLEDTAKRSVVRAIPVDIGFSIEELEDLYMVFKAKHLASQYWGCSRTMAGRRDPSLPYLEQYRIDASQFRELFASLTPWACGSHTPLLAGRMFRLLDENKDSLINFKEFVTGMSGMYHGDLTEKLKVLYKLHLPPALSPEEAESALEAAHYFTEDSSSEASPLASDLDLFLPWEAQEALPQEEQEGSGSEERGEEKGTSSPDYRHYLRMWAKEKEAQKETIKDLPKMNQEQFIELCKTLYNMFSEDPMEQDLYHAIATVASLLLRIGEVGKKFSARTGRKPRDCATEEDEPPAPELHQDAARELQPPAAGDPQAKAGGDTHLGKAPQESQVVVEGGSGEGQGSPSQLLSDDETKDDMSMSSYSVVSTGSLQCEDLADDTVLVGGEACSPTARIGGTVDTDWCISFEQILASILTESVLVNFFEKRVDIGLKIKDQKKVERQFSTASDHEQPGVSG
# UniProt P62072, sequence (P62072 whole entry, looked up): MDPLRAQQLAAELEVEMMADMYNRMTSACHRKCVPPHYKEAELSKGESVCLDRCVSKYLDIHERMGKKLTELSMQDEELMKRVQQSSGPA
# UniProt Q92844, sequence (Q92844 whole entry, looked up): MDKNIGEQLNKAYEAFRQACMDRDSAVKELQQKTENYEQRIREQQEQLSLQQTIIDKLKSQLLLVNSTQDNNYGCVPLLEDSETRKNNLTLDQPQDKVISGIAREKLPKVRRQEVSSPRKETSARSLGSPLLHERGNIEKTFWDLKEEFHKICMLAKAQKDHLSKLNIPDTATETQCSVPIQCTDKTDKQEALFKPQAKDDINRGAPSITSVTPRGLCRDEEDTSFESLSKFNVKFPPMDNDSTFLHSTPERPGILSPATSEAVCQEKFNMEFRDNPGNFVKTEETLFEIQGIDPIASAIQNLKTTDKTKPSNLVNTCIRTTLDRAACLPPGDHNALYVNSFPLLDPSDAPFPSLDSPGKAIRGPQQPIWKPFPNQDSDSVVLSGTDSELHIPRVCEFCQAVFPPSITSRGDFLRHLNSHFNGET
# UniProt Q9H4I9, sequence (Q9H4I9 whole entry, looked up): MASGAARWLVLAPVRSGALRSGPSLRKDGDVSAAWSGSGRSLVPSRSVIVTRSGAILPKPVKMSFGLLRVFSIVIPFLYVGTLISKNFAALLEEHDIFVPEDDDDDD
Target,log2 fold change [1],log2 fold change [2],log2 fold change [3],log2 fold change [4],log2 fold change (entinostat),log2 fold change (vorinostat),log2 fold change (citarinostat),log2 fold change (silmitasertib),log2 fold change [5],log2 fold change [6],log2 fold change (entospletinib)
SMARCE1 (UniProt Q969G3),0.05,0.096,0.218,0.707,0.076,0.088,0,0.211,-0.008,-0.016,-0.117
TAOK3 (UniProt Q9H2K8),-0.013,-0.149,-0.048,0,0.034,0.036,0.106,0,0.021,-0.203,-0.016
SRP68 (UniProt Q9UHB9),-0.068,-0.08,-0.094,-0.035,0.101,0.08,0.095,0.08,0.096,-0.062,0.091
SP3 (UniProt Q02447),0.15,-0.011,-0.033,0.025,0.027,-0.026,-0.147,0.046,-0.02,0.04,-0.071
SLK isoform 2 (UniProt Q9H2G2),-0.314 (active),-0.042,-0.058,-0.014,0.048,0.006,0.074,0.124,0.009,-0.044,-0.059
TLK1 (UniProt Q9UKI8),-0.062,-0.074,-0.063,-0.034,0.042,0.027,0.049,-0.002,0.002,-0.074,0.001
TFAM (UniProt Q00059),-0.079,-0.006,0.085,0.011,-0.035,0.005,-0.151,0.011,0.06,-0.115,0.08
SMPD4 isoform 4 (UniProt Q9NXE4),-0.008,-0.075,-0.141,-0.059,0.033,0.084,-0.039,0.085,0.012,0.268,0.143
TIMM10B (UniProt Q9Y5J6),0.021,0.257,-0.111,-0.007,0.016,-0.202,0.074,0.034,-0.04,0.022,0.045
SRC isoform 2 (UniProt P12931),-0.578 (active),0.006,0.049,-0.088,0.12,0.079,-0.104,0.122,0.093,0.199,0.02
SMARCA4 (UniProt P51532),-0.144,-0.056,0.048,-0.201,0.012,0.038,0.102,-0.017,-0.067,-0.115,0.097
SP100 isoform 4 (UniProt P23497),0.03,-0.007,-0.025,-0.039,0.007,-0.046,-0.011,0.059,-0.051,0.02,0.045
SNX2 (UniProt O60749),-0.001,-0.204,-0.146,0,0.092,0.093,0.062,-0.068,-0.044,-0.082,-0.015
TANK (UniProt Q92844),0.076,0.041,-0.035,0.023,-0.001,-0.084,-0.022,0.064,0.028,0.01,-0.076
SPG21 (UniProt Q9NZD8),0.072,0.305 (active),-0.054,0.123,0.004,0.013,-0.001,-0.013,-0.104,0.007,-0.028
SMDT1 (UniProt Q9H4I9),-0.062,0.032,-0.061,-0.039,0.01,-0.038,0.002,0.041,-0.011,-0.001,0.01
TIMM10 (UniProt P62072),-0.004,0.042,-0.027,-0.077,0.058,-0.048,-0.012,0.009,-0.04,-0.043,0.009
SNRNP40 (UniProt Q96DI7),0.017,-0.017,0.065,-0.011,-0.067,-0.018,-0.008,0.058,0.04,-0.121,-0.025
SRSF7 (UniProt Q16629),0,0.13,0.525,0.027,-0.079,0,-0.132,-0.144,0.357,-0.33,0.197
TAOK1 (UniProt Q7L7X3),-0.043,-0.04,-0.063,-0.068,-0.01,0.048,0,-0.003,-0.038,-0.194,-0.009
TGFBR1 isoform 2 (UniProt P36897),0.029,0.072,-0.041,0.002,0.093,-0.083,0.017,0.073,-0.052,-0.054,-0.018
SLC30A10 (UniProt Q6XR72),-0.035,0.088,0.084,0.133,-0.003,-0.215,-0.008,-0.05,-0.005,-0.432 (active),0.01
SLC27A2 (UniProt O14975),-0.068,-0.091,0.007,-0.047,-0.023,-0.053,0.059,0.083,0.247,-0.035,0.063
SRSF3 (UniProt P84103),-0.05,0.148,0.396,0.064,-0.126,-0.026,-0.105,-0.033,0.194,-0.141,0.153
TBC1D9B (UniProt Q66K14),-0.194,-0.095,-0.07,-0.012,-0.085,-0.034,0.173,0.021,-0.176,-0.13,0.138
SMAD2 (UniProt Q15796),-0.184,-0.064,0.005,-0.039,-0.103,-0.051,0.034,-0.073,0.009,-0.018,-0.013
SSR4 (UniProt P51571),0.032,-0.013,-0.011,0.023,-0.011,0,0.019,-0.029,0.004,-0.056,-0.021
